# Test results taken from PubChem BioAssay (NCATS).
# Inconclusive results are not listed. A number with no mark means an inactive call. Activity calls are given as the source filed them. The call rests on the fitted dose curve.
# Assay: qHTS assay for small molecule disruptors of the mitochondrial membrane potential - 5 hr assay (AID 651755); further: nearly all actives have a fitted effect of over 40% in size
# Conditions: JC-1-type ratio dye; series mostly up to 92.2 µM; ratio change, negative = disruption: at the top concentration
# Description: National Center for Advancing Translational Sciences [NCATS]
# NIH Chemical Genomics Center [NCGC]
# National Institutes of Environmental Health Sciences [NIEHS]
# National Toxicology Program [NTP]
# Mitochondrial membrane potential (MMP), one of the parameters for mitochondrial function, is generated by mitochondrial electron transport chain that creates an electrochemical gradient by a series of redox reactions. This gradient drives the synthesis of ATP, a crucial molecule for various cellular processes. Measuring MMP in living cells is commonly used to assess the effect of chemicals on mitochondrial function. […] The dye accumulates in the mitochondria of healthy cells as aggregates, with red fluorescence. The mitochondrial potential collapses and the dye can no longer accumulate in the mitochondria and remains in the cytoplasm in monomers, with green fluorescence.
# 2,000 HepG2 cells in 5 uL/well were dispensed into black, clear-bottom 1536-well plates using a Multidrop Combi (Thermo Scientific) dispenser. The assay plates were incubated overnight at 37C to allow cells to attach to the wells, followed by the transfer of 23 nL compound or DMSO vehicle by a pin tool (Kalypsys). The plates were incubated for 5 hr at 37C and 5% CO2, followed by the addition of 5 uL of 2X Mito-MPS dye (BD Biosciences) into each well using Flying Reagent Dispenser (Aurora Discovery) and then following 30 min incubation at 37C. Fluorescence intensity (490nm excitation and 535nm emission for monomers; and 540nm excitation and 590nm emissions for aggregates) was measured using an Envision plate reader.
# On the % scale 0 is the no-effect control and ±100 the full control effect; potency means the concentration at half of the fitted maximal effect.
Structure (SMILES),Potency,"ratio change, negative = disruption"
CCCCCCCCCCCC(=O)O,inactive,
COc1ccc2nc(N)sc2c1,,4.27%
OCCNCCO,,-0.75%
O=C(O)CC(C(=O)O)C(CC(=O)O)C(=O)O (stereo not given),,1.61%
O=C(O)c1ccccc1,,-2.19%
c1ccc2scnc2c1,,0.416%
O=S(=O)(O)c1ccccc1,,0.103%
CCC(C)c1ccccc1O (stereo not given),inactive,
COc1cc(/C=C/c2ccccc2)oc(=O)c1,,-10%
CC(C)=CCCC(C)CCO (stereo not given),,5.14%
C=Cc1ccccc1Cl,,-6.17%
CC1=CC(C)(C)Nc2ccccc21,inactive,
COc1ccc(/C=C/c2cc(OC)cc(=O)o2)cc1,,-3.04%
CCCCCCCCCCCCCC(=O)O,,-1.95%
C=CC(=O)OCCOCCOCCOCCOC(=O)C=C,inactive,
O=C1CCc2ccccc2O1,,10.2%
c1ccccc1,inactive,
Cc1ccc(N)c([N+](=O)[O-])c1,,-10.2%
Nc1ccc(S(=O)(=O)O)cc1,,9.29%
CCCCC(CC)CN (stereo not given),inactive,

Structure (SMILES),Potency,"ratio change, negative = disruption"
CC(=O)OC/C=C(\C)CCC=C(C)C,,2.8%
Cc1cccc([N+](=O)[O-])c1C,,0.623%
O=C(O)c1ccc(O)cc1O,inactive,
CCCCOCCO,inactive,
CCO[Si](CCCN)(OCC)OCC,,-3.88%
COc1c2ccoc2cc2oc(=O)ccc12,,-0.0092%
Nc1ccc(Cl)cc1Cl,,2.71%
CC1(C)CC(N=C=O)CC(C)(CN=C=O)C1 (stereo not given),,5.62%
CCO,,0.84%
COC(=O)c1ccc(C=O)cc1,,0.783%
Clc1cc(Cl)c(Cl)cc1Cl,,0.0762%
CCCCCCCCO,,0.711%
Clc1cc(Cl)c(Cl)c(Cl)c1Cl,,0.102%
C=C(C)C1CC=C(C)C(O)C1 (stereo not given),,8.31%
c1ccc2c(c1)c1cccc3ccc4cccc2c4c31,,-23.2%
C=CCc1ccc(OC)c(OC)c1,,1.92%
C[C@H](CCC(=O)O)[C@H]1CC[C@H]2[C@@H]3CC[C@@H]4C[C@H](O)CC[C@]4(C)[C@H]3CC[C@]12C,,-4.43%
C=CCOC(=O)c1ccccc1C(=O)OCC=C,,-0.763%
O=[N+]([O-])c1cccc(Cl)c1Cl,,1.35%
O=C1c2ccccc2C(=O)C1c1ccc2ccccc2n1,1680 nM (active),
